Test results as given in PubChem BioAssay (NCATS).
“And” between values parts separate entries of the source, which are not always exact repeats. Equal values may be shown once. Records with an inconclusive call do not appear. Unmarked numbers belong to inactive results. Calls follow the shape of the dose curve; as a rule, active = well fitted cell-killing curve with a large enough effect; inconclusive = small, poorly fitted or top-dose-only effect, or effect the other way; inactive = flat fitted curve, though single readings scatter.

assay: qHTS assay for cell viability of HEK293 cells (AID 743288); conditions: ATP luminescence (CellTiter-Glo), 18 h; max response: stronger effect = lower value; also: nearly all actives have a fitted effect of over 50% in size
Excerpt: National Center for Advancing Translational Sciences [NCATS]
NIH Chemical Genomics Center [NCGC]
U.S. Environmental Protection Agency [EPA]
National Institutes of Environmental Health Sciences [NIEHS]
National Toxicology Program [NTP]
U.S. Food and Drug Administration [FDA]
The CellTiter-Glo Luminescent Cell Viability Assay (Promega, Madison, WI) is a homogeneous method to determine the number of viable cells in culture based on quantitation of the ATP present, which signals the presence of metabolically active cells. This cell viability assay was used to screen environmental chemicals in the Hek293 cell line.
Tox21 Assay Protocol Summary:
Cell viability after compound treatment was measured using a luciferase-coupled ATP quantitation assay (CellTiter-Glo viability assay, Promega, Madison, WI) in parental HEK293 cells. Total intracellular ATP content corresponds to the number of metabolically competent cells after compound treatment. The cells were dispensed at 2,000 cells/5 uL/well in 1,536-well white/solid bottom assay plates using a Flying Reagent Dispenser (Aurora Discovery, San Diego, CA). The cells were incubated a minimum of 5 h at 37 C, followed by the addition of 23 nL of compounds dissolved in DMSO, positive controls or DMSO only using a pintool work station (Kalypsys, San Diego, CA). The assay plates were incubated for 18 h at 37 C, followed by the addition of 5 uL/well of CellTiter-Glo reagent. After 30 min incubation at room temperature, the luminescence intensity of the plates was measured using a ViewLux plate reader (PerkinElmer, Shelton, CT).
% is scaled to controls: 0 for no effect and ±100 for the full control effect.

SMILES	max response
c1ccc(-c2ccccc2)cc1	8.08% and -1.75%
CCCCSP(=O)(SCCCC)SCCCC	-3.57%
N#Cc1c(Cl)cccc1Cl	0.0704%
CCCC(=O)Cl	0.489%
Brc1ccccc1	3.06% and -4.67%
C[N+](C)(C)Cc1ccccc1	3.84% and -11.6%
CC(=O)[O-].CC(=O)[O-].O.O.O.[Pb+2]	-11.3% and -5.22%
Oc1ccc(Cl)cc1Cl	3.78% and -2.5%
O=NN(c1ccccc1)c1ccccc1	-0.72% and 1.61%
OCC1CO1 (stereo not given)	-3.99% and -2.83%
CC(C)(OO)c1ccccc1	-6.54% and -1.29%
CC(C)(C)OO	-29% and 2.51%
C[C@H]1CCCC(=O)CCC/C=C/c2cc(O)cc(O)c2C(=O)O1	-26.5% and -8.31% and -15%
C[C@]12CC[C@H]3[C@@H](CCC4=CC(=O)CC[C@@]43C)[C@@H]1CC[C@@H]2O	-9.57%
CCCOC(=O)c1ccccc1C(=O)OCCC	-2.21% and -12.8%
O=[N+]([O-])c1cccc2ccccc12	-12% and 2.53%
Cc1ccc2ccccc2c1	2.28%
CC(C)OC(=O)Nc1cccc(Cl)c1	-6.02%
ClC1=C(Cl)C2(Cl)C3C4CC(C5OC45)C3C1(Cl)C2(Cl)Cl (stereo not given)	-18.3%
Nc1ccc(Br)cc1	-7.62%

SMILES	max response
c1ccc(N=Nc2ccccc2)cc1	1.24% and -11.6%
COC1=CC(=O)OC(CCc2ccccc2)C1 (stereo not given)	-7.7%
C1CCC2CCCCC2C1 (stereo not given)	0.933%
C=CCOC(=O)c1ccccc1N	8.68%
CNC(=O)O/N=C/C(C)(C)SC	-1.1% and -12.4% and -2.16%
c1ccc(OP(Oc2ccccc2)Oc2ccccc2)cc1	-13.6% and -7.52%
ClC(Cl)=C(Cl)Cl	2.96% and -9.63%
C=CC(N)=O	-9.64% and 2.95% and 5.31%
[O-][Br+2]([O-])O	-15.7% and 1.39%
C=CC(=O)OCC	-0.244%
Cc1ccccc1N	-10.9% and 0.49%
Clc1cccc(C(Cl)(Cl)Cl)n1	8.34% and -7.37%
CCCCOCCOP(=O)(OCCOCCCC)OCCOCCCC	-5.77% and -12.8%
O=NN(CCO)CCO	-4.1%
C=C(C)C(=O)OCC1CO1 (stereo not given)	3.25%
Clc1nc(Cl)nc(Cl)n1	-10.6% and 4.47%
Brc1ccc(Oc2cc(Br)c(Br)cc2Br)c(Br)c1	-22.3% and -23.6%
CC(O)CCl (stereo not given)	2.39% and -2.48%
CCCSC(=O)Cl	-1.07%
N#CCCCl	-10.6% and 0.832%
